We go through 16 compounds from PubChem BioAssay (Tox21).

Experiment [1] can be described thus: qHTS assay to identify small molecule antagonists of the thyroid receptor (TR) signaling pathway - cell viability counter screen (AID 743064). Further: nearly all actives have a fitted effect of over 50% in size. The method, boiled down: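 GH3.TRE-Luc rat pituitary cells carrying a TRE-luciferase reporter were treated with compound plus 1 nM T3 (final) for 23.5 h at 37 °C. Viability was then read in the same wells by CellTiter-Fluor fluorescence after a further 30 min.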
For orientation: Quantitative high-throughput screening tests each substance at several concentrations.

Experiment [2] in a line: qHTS assay to identify small molecule antagonists of the thyroid receptor (TR) signaling pathway (AID 743065). Further: series mostly up to about 70 µM; nearly all actives have a fitted effect of over 55% in size. The essentials:
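GH3.TRE-Luc rat pituitary cells (two TREs driving luciferase) were dosed with compound, then stimulated with 1 nM T3 (final) for 23.5 h at 37 C. ONE-Glo luminescence was the read-out, with CellTiter-Fluor fluorescence as the cytotoxicity counter-screen.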

Experiment [3] deals with thyroid hormone receptor (rat, GH3 cells). In words: qHTS assay to identify small molecule agonists of the thyroid receptor (TR) signaling pathway (AID 743066; calls by dose curve).
Experiment [4] concerns the target Estrogen receptor (Homo sapiens) (UniProt P03372). Put plainly: qHTS assay to identify small molecule antagonists of the estrogen receptor alpha (ER-alpha) signaling pathway (AID 743069; active means well fitted curve in the direction sought with a large enough effect in the signal ratio in the repeat runs, not every such curve was filed as active; the % refers to the signal ratio). The essentials:
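Reporter cells (ER-alpha-bla, HEK293 background) are conditioned overnight in stripped-serum medium (2% charcoal-stripped FBS). Compound and 17beta-estradiol exposure runs 18 hr at 37C, 5% CO2.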

Experiment [5] in a line: qHTS assay to identify small molecule antagonists of the estrogen receptor alpha (ER-alpha) signaling pathway - cell viability counter screen (AID 743074; calls by dose curve;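 further: HEK293 cells carrying ER-alpha-UAS-bla reporter stimulated with 17beta-estradiol; nearly all actives have a fitted effect of over 45% in size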).
The target in experiment [6] is Estrogen receptor (Homo sapiens) (UniProt P03372). In words: qHTS assay to identify small molecule agonists of the estrogen receptor alpha (ER-alpha) signaling pathway (AID 743075; calls by dose curve;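 further: HEK293 GripTite cells with ER-alpha and UAS-driven beta-lactamase reporter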).
For experiment [7] the target is unchanged. In words: qHTS assay to identify small molecule agonists of the estrogen receptor alpha (ER-alpha) signaling pathway using the BG1 cell line (AID 743079). Further: nearly all actives have a fitted effect of over 20% in size. Further: potency means the concentration at half of the fitted maximal effect.
A short description of experiment [8]: qHTS assay to identify small molecule antagonists of the estrogen receptor alpha (ER-alpha) signaling pathway using the BG1 cell line (AID 743080; calls by dose curve;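 further: BG1 cells stimulated with 17beta-estradiol alongside compound; series mostly up to about 70 µM; nearly all actives have a fitted effect of over 25% in size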). The essentials: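 BG1Luc4E2, endogenous ER-alpha, 4xERE-luc; 5 d charcoal-stripped FBS, phenol red free; 24 h plating; cpd + 17beta-estradiol 21.5 h, 37 C/5% CO2; CellTiter-Fluor viability 30 min, then ONE-Glo luciferase 30 min RT.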

Experiment [9] in a line: qHTS assay to identify small molecule antagonists of the estrogen receptor alpha (ER-alpha) signaling pathway using the BG1 cell line - cell viability counter screen (AID 743081).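 Further: compound given together with 17beta-estradiol as the ER stimulus; series mostly up to about 70 µM; nearly all actives have a fitted effect of over 45% in size.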
For experiment [10], the target named is Aromatase (Homo sapiens) (UniProt P11511). In words: qHTS assay to identify aromatase inhibitors (AID 743083). Further: series mostly up to about 70 µM; nearly all actives have a fitted effect of over 55% in size.
Experiment [11] can be described thus: qHTS assay to identify aromatase inhibitors - cell viability counter screen (AID 743084).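 Further: cells stimulated with testosterone during compound exposure; nearly all actives have a fitted effect of over 55% in size.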
Experiment [12] concerns the target Aryl hydrocarbon receptor (Homo sapiens) (UniProt P35869). Put plainly: qHTS assay to identify small molecule that activate the aryl hydrocarbon receptor (AhR) signaling pathway (AID 743085).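 Further: HG2L7.5c1 human HepG2 liver cells with stably integrated DRE-driven firefly reporter; series mostly up to about 70 µM; nearly all actives have a fitted effect of over 15% in size.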 The essentials:
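HepG2 cells (HG2L7.5c1) stably carrying a firefly luciferase reporter driven by 20 dioxin responsive elements were exposed to compound for 24 h at 37C after a 5 h settling period; luminescence rise (ONE-Glo) indicated activation.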

Experiment [13] can be described thus: qHTS assay to identify small molecule that activate the aryl hydrocarbon receptor (AhR) signaling pathway - cell viability counter screen (AID 743086).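 Further: HepG2 liver cells carrying the AhR DRE luciferase reporter; series mostly up to about 70 µM; nearly all actives have a fitted effect of over 45% in size.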 The essentials: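 HepG2-AhR-luc (HG2L7.5c1) cells, 4000/well, treated 24 h at 37 C with compound; viability measured as CellTiter-Fluor fluorescence after 30 min in the same wells as the luciferase read.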
Experiment [14] addresses Peroxisome proliferator-activated receptor gamma (Homo sapiens) (UniProt P37231). Put plainly: qHTS assay to identify small molecule agonists of the peroxisome proliferator-activated receptor gamma (PPARg) signaling pathway (AID 743094; active means well fitted activation curve with a large enough effect in the signal ratio in the repeat runs, not every such curve was filed as active; the % refers to the signal ratio). The method, boiled down:
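GeneBLAzer PPARg UAS-bla HEK293H cells carrying a stably integrated beta-lactamase reporter were pre-incubated 5 h at 37C, then exposed to compounds in DMSO for 17 h at 37C; LiveBLAzer B/G FRET substrate was added for 1 h at room temperature and fluorescence read.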

Values joined by “and” are separate entries in the source; they are usually repeats but may differ in a detail not shown here. Identical values can stand only once. Inconclusive results are not listed. A structure can be active in one record and inactive in another. Active and inactive are the calls of the source. Unless noted, the call rests on the fitted dose curve; in most records, active means well fitted curve in the direction sought with a large enough effect in the repeat runs; inconclusive means weak or mixed curves; inactive means no such curve, though single readings can be large; an effect the other way counts as inactive or inconclusive. Positions of bridges follow the written chain, without caps; N, C: chain ends. Non-standard residues stand in square brackets, D forms with d. Residues, ends and D or L forms follow the SMILES beside them. *: point of attachment. Dab(CH2SO3H) = N[C@@H](CCNCS(=O)(=O)O)C(=O)O; X3 = CC[C@@H](C)CCCCC(=O)*; Dab = NCC[C@H](N)C(=O)O

Estrogen receptor (Homo sapiens), sequence (P03372 whole entry, looked up): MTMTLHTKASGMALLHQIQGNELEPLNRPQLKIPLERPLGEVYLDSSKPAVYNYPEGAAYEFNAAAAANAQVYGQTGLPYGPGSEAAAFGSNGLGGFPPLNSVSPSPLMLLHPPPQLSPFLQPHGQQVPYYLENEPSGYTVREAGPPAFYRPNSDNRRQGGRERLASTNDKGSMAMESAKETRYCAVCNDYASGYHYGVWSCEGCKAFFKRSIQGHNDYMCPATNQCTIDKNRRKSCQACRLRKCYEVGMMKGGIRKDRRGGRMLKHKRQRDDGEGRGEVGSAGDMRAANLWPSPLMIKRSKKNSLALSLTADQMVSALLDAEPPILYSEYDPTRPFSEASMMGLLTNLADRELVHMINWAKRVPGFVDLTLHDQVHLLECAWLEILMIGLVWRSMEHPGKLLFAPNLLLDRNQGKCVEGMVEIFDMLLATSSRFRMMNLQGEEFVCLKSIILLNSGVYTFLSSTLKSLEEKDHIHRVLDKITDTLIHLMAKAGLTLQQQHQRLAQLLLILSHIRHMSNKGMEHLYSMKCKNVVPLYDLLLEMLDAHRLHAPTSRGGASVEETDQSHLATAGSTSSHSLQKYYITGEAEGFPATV
Aryl hydrocarbon receptor (Homo sapiens), sequence (P35869 whole entry, looked up): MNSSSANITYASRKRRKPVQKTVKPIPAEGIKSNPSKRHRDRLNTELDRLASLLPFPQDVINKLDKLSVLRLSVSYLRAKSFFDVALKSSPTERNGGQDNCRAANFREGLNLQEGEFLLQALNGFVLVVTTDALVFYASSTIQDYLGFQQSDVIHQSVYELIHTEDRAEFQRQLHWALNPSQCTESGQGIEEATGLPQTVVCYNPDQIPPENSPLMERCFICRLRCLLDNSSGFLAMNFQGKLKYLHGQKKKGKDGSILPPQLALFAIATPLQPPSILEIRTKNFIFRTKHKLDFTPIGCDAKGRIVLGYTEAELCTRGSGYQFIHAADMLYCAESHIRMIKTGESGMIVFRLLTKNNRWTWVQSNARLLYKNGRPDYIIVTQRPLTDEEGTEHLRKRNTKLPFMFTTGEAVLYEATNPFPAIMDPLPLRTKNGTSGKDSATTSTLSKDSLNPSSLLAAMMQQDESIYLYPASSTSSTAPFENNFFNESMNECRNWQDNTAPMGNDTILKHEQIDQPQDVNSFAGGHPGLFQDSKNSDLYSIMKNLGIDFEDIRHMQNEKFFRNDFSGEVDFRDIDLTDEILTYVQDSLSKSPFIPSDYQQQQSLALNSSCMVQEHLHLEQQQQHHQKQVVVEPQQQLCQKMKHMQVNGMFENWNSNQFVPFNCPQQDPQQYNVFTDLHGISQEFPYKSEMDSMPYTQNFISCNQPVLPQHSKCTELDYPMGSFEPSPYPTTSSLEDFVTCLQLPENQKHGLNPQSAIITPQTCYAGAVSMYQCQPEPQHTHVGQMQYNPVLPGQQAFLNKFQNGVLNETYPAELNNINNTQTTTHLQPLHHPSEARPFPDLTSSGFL
Peroxisome proliferator-activated receptor gamma (Homo sapiens), sequence (P37231 whole entry, looked up): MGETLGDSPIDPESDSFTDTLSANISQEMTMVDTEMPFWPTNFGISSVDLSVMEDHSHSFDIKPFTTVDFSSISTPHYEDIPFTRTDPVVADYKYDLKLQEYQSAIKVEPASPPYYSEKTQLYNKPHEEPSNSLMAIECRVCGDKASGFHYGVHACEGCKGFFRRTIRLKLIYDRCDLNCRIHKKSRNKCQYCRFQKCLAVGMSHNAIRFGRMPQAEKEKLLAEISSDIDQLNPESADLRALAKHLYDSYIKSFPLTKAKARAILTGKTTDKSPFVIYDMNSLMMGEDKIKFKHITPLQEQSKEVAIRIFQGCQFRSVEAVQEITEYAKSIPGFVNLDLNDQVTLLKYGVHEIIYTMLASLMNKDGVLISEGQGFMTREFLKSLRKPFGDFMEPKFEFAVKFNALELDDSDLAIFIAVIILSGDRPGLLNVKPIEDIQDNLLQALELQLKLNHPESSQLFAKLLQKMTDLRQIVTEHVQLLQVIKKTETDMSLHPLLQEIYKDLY
Aromatase (Homo sapiens), sequence (P11511 whole entry, looked up): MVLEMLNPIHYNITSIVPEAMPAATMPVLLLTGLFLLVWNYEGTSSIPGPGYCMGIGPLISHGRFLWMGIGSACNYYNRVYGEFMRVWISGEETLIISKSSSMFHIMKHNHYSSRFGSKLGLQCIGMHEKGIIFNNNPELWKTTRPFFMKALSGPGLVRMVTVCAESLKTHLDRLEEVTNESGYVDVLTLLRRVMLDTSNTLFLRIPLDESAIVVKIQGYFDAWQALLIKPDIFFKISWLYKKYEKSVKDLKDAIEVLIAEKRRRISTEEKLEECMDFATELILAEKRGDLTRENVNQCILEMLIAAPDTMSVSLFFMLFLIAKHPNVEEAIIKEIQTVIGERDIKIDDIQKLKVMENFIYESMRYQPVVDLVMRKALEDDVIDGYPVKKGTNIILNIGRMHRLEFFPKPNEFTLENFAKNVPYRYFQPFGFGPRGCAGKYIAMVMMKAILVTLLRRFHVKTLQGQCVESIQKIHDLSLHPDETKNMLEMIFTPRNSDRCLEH

`C=CC1=C(C(=O)O)N2C(=O)[C@@H](NC(=O)/C(=N/OCC(=O)O)c3csc(N)n3)[C@H]2SC1` (stereo in doubt): the Potency result in [1], in [2], in [3], in experiment [4], in [5] and in experiment [6] was “inactive” in each case. The Potency result in [7], in experiment [8], in experiment [9], in experiment [10], in experiment [11] and in [12] was “inactive” throughout. For the same compound, the Potency entry in experiment [13] and in experiment [14] was “inactive” in each case.

As to `CC12CCC(C1)C(C)(C)C2=O` (centres undefined), the Potency entry in experiment [1], in [2], in experiment [3], in experiment [4], in experiment [5] and in experiment [6] was “inactive” in each case. Besides, the Potency entry in experiment [7], in experiment [8], in [9], in [10], in experiment [11] and in experiment [12] was “inactive” throughout. The Potency result in [13] and in [14] was “inactive” throughout.

Consider `O=C(CCCN1CCN2CCCC2C1)c1ccc(F)cc1` (centres undefined), for which the Potency entry in experiment [1], in experiment [2], in [3], in experiment [4], in experiment [5] and in experiment [6] was “inactive” each time. The Potency entry in experiment [7], in [8], in experiment [9], in [10], in [11] and in experiment [12] was “inactive” throughout. The Potency result in [13] and in experiment [14] was “inactive” each time.

In the case of `CC(=O)OCC(=O)[C@@]1(O)CC[C@H]2[C@@H]3CCC4=CC(=O)CC[C@]4(C)C3=CC[C@@]21C`, the Potency entry in experiment [1], in [2], in experiment [3], in experiment [4], in [5] and in experiment [6] was “inactive” throughout. The Potency result in experiment [8], in experiment [9], in experiment [10], in [11], in [12] and in experiment [13] was “inactive” each time. Also, the Potency entry in experiment [14] was “inactive”. In addition, in [7], the Potency was 29.8 µM (active).

For `CC[C@@H](C)[C@H](N)C(=O)O`, the Potency entry in [1], in experiment [2], in [3], in [4], in experiment [5] and in [6] was “inactive” each time. Further, the Potency entry in experiment [8], in experiment [9], in experiment [10], in [11], in experiment [12] and in experiment [13] was “inactive” in each case. Also, the Potency in experiment [7] is 26.6 µM (active).

For `CC[C@@H](C)CCCCC(=O)N[C@@H](CCNCS(=O)(=O)O)C(=O)N[C@H](C(=O)N[C@@H](CCNCS(=O)(=O)O)C(=O)N[C@H]1CCNC(=O)[C@H]([C@@H](C)O)NC(=O)[C@H](CCNCS(=O)(=O)O)NC(=O)[C@H](CCNCS(=O)(=O)O)NC(=O)[C@H](CC(C)C)NC(=O)[C@@H](CC(C)C)NC(=O)[C@H](CCNCS(=O)(=O)O)NC1=O)[C@@H](C)O` (X3-[Dab(CH2SO3H)]T[Dab(CH2SO3H)][Dab][Dab(CH2SO3H)][dL]L[Dab(CH2SO3H)][Dab(CH2SO3H)]T; lactam 4-C), the Potency entry in experiment [1], in experiment [2], in [3], in [4], in experiment [5] and in experiment [6] was “inactive” in each case. The Potency entry in [7], in [8], in experiment [9], in [10], in [11] and in experiment [12] was “inactive” throughout.

As for `COC1=C(OC)C(=O)C(C/C=C(\C)CC/C=C(\C)CC/C=C(\C)CC/C=C(\C)CC/C=C(\C)CC/C=C(\C)CC/C=C(\C)CC/C=C(\C)CC/C=C(\C)CCC=C(C)C)=C(C)C1=O`, the Potency entry in [1], in [2], in experiment [3], in experiment [4], in experiment [5] and in experiment [6] was “inactive” throughout. Moreover, the Potency result in experiment [7], in experiment [8], in [9], in [10], in experiment [11] and in experiment [12] was “inactive” each time. The Potency result in [13] and in experiment [14] was “inactive” in each case.

Turning to `CN[C@@H]1[C@@H](O[C@H]2O[C@H](CO)[C@@H](N)[C@H](O)[C@H]2O)O[C@H]2C[C@@H](N)[C@@H](O[C@H]3[C@H](O)[C@@H](O)[C@H](N)C[C@@H]3N)O[C@@H]2[C@@H]1O`, the Potency result in experiment [1], in experiment [2], in experiment [3], in experiment [4], in [5] and in experiment [6] was “inactive” in each case. In addition, the Potency result in experiment [7], in experiment [8], in [9], in experiment [10], in experiment [11] and in experiment [12] was “inactive” throughout. In addition, in experiment [13], the Potency entry was “inactive”.

`Nc1c(CC(=O)O)cccc1C(=O)c1ccccc1`: the Potency entry in [1], in experiment [2], in experiment [3], in [4], in experiment [5] and in experiment [6] was “inactive” throughout. For the same compound, the Potency result in [8], in [9], in [10], in experiment [11], in experiment [12] and in experiment [13] was “inactive” in each case. Besides, the Potency result in experiment [7] was “inactive and 10.6 µM (active)”.

As to `CC(=NCc1ccccc1)c1ccccc1O`, the Potency entry in experiment [1], in experiment [2], in experiment [3], in [4], in experiment [5] and in [6] was “inactive” throughout. In addition, the Potency entry in [7], in experiment [8], in experiment [9], in experiment [10], in experiment [11] and in experiment [12] was “inactive” each time. Also, in experiment [13], the Potency result was “inactive”.

As for `C/C(=C\C(=O)OCCCCCCCCC(=O)O)C[C@@H]1OC[C@H](C[C@@H]2O[C@H]2[C@@H](C)[C@H](C)O)[C@@H](O)[C@H]1O`, the Potency result in [1], in experiment [2], in experiment [3], in [4], in [5] and in experiment [6] was “inactive” in each case. For the same compound, the Potency entry in [7], in experiment [8], in experiment [9], in [10], in experiment [11] and in experiment [12] was “inactive” in each case. Also, in [13], the Potency entry was “inactive”.

For `NC[C@H]1O[C@H](O[C@H]2[C@H](O)[C@@H](O[C@H]3O[C@H](CO)[C@@H](O)[C@H](N)[C@H]3O)[C@H](N)C[C@@H]2N)[C@H](N)C[C@@H]1O`, the Potency entry in experiment [1], in [2], in experiment [3], in [4], in experiment [5] and in [6] was “inactive” each time. Besides, the Potency result in experiment [7], in experiment [8], in experiment [9], in experiment [10], in experiment [11] and in [12] was “inactive” in each case. In addition, the Potency entry in experiment [13] and in experiment [14] was “inactive” in each case.

Regarding `O=C(O)c1ccc(NC2OC[C@@H](O)[C@H](O)[C@H]2O)cc1` (some centres undefined), the Potency result in [1], in experiment [2], in experiment [3], in experiment [4], in experiment [5] and in experiment [6] was “inactive” each time. Besides, the Potency result in experiment [7], in experiment [8], in [9], in [10], in experiment [11] and in experiment [12] was “inactive” in each case. The Potency result in experiment [13] is “inactive”.

As for `CCCCCCCCCC(=O)NO`, the Potency entry in experiment [1], in experiment [2], in [3], in [4], in experiment [5] and in experiment [6] was “inactive” throughout. Besides, the Potency result in [7], in experiment [8], in [9], in [10], in [11] and in [12] was “inactive” each time. Also, the Potency entry in experiment [13] and in [14] was “inactive” each time.

`COc1ccc(/C=C/C(=O)O)cc1`: the Potency entry in experiment [1], in [2], in experiment [3], in experiment [4], in [5] and in [6] was “inactive” each time. In addition, the Potency result in [7], in [8], in experiment [9], in experiment [10], in experiment [11] and in [12] was “inactive” throughout. Besides, in [13], the Potency result was “inactive”.

With `CCN(CC)CCOC[C@H]1O[C@@H](O)[C@H](OCCN(CC)CC)[C@@H](O)[C@@H]1O`, the Potency result in experiment [1], in [2], in experiment [3], in experiment [4], in experiment [5] and in experiment [6] was “inactive” throughout. Also, the Potency entry in experiment [7], in experiment [8], in experiment [9], in experiment [10], in experiment [11] and in [12] was “inactive” in each case. In experiment [13], the Potency result is “inactive”.
